Growth inhibition data for 7 molecules are collected here from PubChem BioAssay (NCI).

Test [1] can be described thus: NCI Yeast Anticancer Drug Screen. Data for the rad50 strain (AID 155).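 Further: 0% = growth of vehicle-only cultures of the same strain.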 The conditions noted are these: S. cerevisiae rad50 strain growth inhibition, hits give high values. An outline of the steps: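 Compounds were tested on a yeast strain with an engineered DNA damage repair alteration; the reported value is growth inhibition normalised to vehicle treatment.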
Test [2] in a line: NCI Yeast Anticancer Drug Screen. Data for the mec2-1 strain (AID 157). The conditions noted are these: S. cerevisiae mec2-1 strain, hits give high values. An outline of the steps: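 Mutant yeast (mec2-1) grown with compound; growth inhibition relative to vehicle control reported.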
A short description of test [3]: NCI Yeast Anticancer Drug Screen. Data for the sgs1 mgt1 strain (AID 161).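 Further: 0% = growth of cultures given vehicle only.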 Conditions: S. cerevisiae sgs1 mgt1 strain, hits give high values. An outline of the steps:
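Yeast cells carrying a defined DNA-repair defect were exposed to test compounds. Growth inhibition was measured relative to vehicle-treated controls.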

Test [4] can be described thus: NCI Yeast Anticancer Drug Screen. Data for the cln2 rad14 strain (AID 165).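 Further: 0% = growth equal to vehicle treated cultures.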 The conditions noted are these: S. cerevisiae cln2 rad14 strain, hits give high values. In outline:
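Readout is yeast growth inhibition versus vehicle-treated controls, using a strain with cln2 and rad14 alterations exposed to compound.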

Test [5] is described as follows: NCI Yeast Anticancer Drug Screen. Data for the bub3 strain (AID 167). The conditions noted are these: S. cerevisiae bub3 mutant strain, hits give high values. In outline:
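Growth of a checkpoint-deficient yeast mutant is measured after compound exposure. Values represent inhibition relative to vehicle.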

Test [6] is described as follows: NCI Yeast Anticancer Drug Screen. Data for the mlh1 rad18 strain (AID 175). Conditions: S. cerevisiae mlh1 rad18 strain growth inhibition, hits give high values. In outline: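 Genetically defined yeast (DNA repair-deficient) exposed to compounds; growth inhibition determined relative to vehicle.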
Setting [7] is: at 5.0 µM (retest, dose inferred, filed as 0.5).
Setting [8] is: at 50.0 µM (retest, dose inferred, filed as 5.0).

Compounds without any hit were thinned out: in the full panel of roughly 79,000, 15% have a hit. Unmarked numbers belong to inactive results. The source made the active and inactive calls. No stated cut-off is given here; in the data, active means growth inhibition above about 70%; inactive means the rest.

Turning to `O=C(O)NCc1ccccc1` (tested in a mixture with another compound), the growth inhibition in test [1] (setting [7]) was 11%; in test [1] (setting [8]), 94% (active); in test [1] (at 50.0 µM), 94% (active); in test [2] (setting [7]), -12%; in test [2] (setting [8]), 40%; in test [2] (at 50.0 µM), 14.8%. The growth inhibition in test [3] (setting [7]) was -5%; in test [3] (setting [8]), 74% (active); in test [3] (at 50.0 µM), 36.1%; in test [4] (setting [7]), 5%; in test [4] (setting [8]), 98% (active); in test [4] (at 50.0 µM), 60%. For the same molecule, the growth inhibition in test [5] (setting [7]) is 23%; in test [5] (setting [8]) it was 98% (active); in test [5] (at 50.0 µM), 87.5% (active); in test [6] (setting [7]), 3%; in test [6] (setting [8]) it was 80% (active); in test [6] (at 50.0 µM), 88% (active).
Take `O=C(N/C(=C\c1cc(Cl)ccc1Cl)c1nc2ccc(Cl)cc2[nH]1)c1ccccc1`: the growth inhibition in test [1] (setting [7]) is 29%; in test [1] (setting [8]), 87% (active); in test [1] (at 50.0 µM), 93.2% (active); in test [2] (setting [7]), 17%; in test [2] (setting [8]), 82% (active); in test [2] (at 50.0 µM) it was 96.5% (active). The growth inhibition in test [3] (setting [7]) was 28%; in test [3] (setting [8]) it was 81% (active); in test [3] (at 50.0 µM), 93.8% (active); in test [4] (setting [7]) it was 39%; in test [4] (setting [8]), 84% (active); in test [4] (at 50.0 µM), 91.9% (active). Besides, the growth inhibition in test [5] (setting [7]) was 31%; in test [5] (setting [8]) it was 87% (active); in test [5] (at 50.0 µM) it was 94.7% (active); in test [6] (setting [7]), 14%; in test [6] (setting [8]), 81% (active); in test [6] (at 50.0 µM), 96.5% (active).
Take `Oc1ccccc1C1N(Cc2ccc(Cl)cc2)CCN1Cc1ccc(Cl)cc1`: the growth inhibition in test [1] (setting [7]) is 7%; in test [1] (setting [8]) it was 57%; in test [1] (at 50.0 µM) it was 18.2%; in test [2] (setting [7]), 7%; in test [2] (setting [8]), 58%; in test [2] (at 50.0 µM), 17.6%. In addition, the growth inhibition is 20% in test [3] (setting [7]); 93% (active) in test [3] (setting [8]); 46.5% in test [3] (at 50.0 µM); 14% in test [4] (setting [7]); 58% in test [4] (setting [8]); 62.6% in test [4] (at 50.0 µM). The growth inhibition in test [5] (setting [7]) is 22%; in test [5] (setting [8]) it was 81% (active); in test [5] (at 50.0 µM) it was 16.4%; in test [6] (setting [7]) it was 22%; in test [6] (setting [8]) it was 70% (active); in test [6] (at 50.0 µM) it was 18.4%.
As to `O=C(CCCN1CCc2[nH]c3cc(F)ccc3c2C1)c1ccc(F)cc1`, the growth inhibition in test [1] (setting [7]) was -11%; in test [1] (setting [8]) it was 97% (active); in test [1] (at 50.0 µM) it was 84.8% (active); in test [2] (setting [7]) it was -12%; in test [2] (setting [8]) it was 98% (active); in test [2] (at 50.0 µM) it was 68%. For the same molecule, the growth inhibition in test [3] (setting [7]) is -7%; in test [3] (setting [8]), 98% (active); in test [3] (at 50.0 µM) it was 90% (active); in test [4] (setting [7]), -9%; in test [4] (setting [8]), 94% (active); in test [4] (at 50.0 µM), 84.4% (active). In addition, the growth inhibition in test [5] (setting [7]) is -30%; in test [5] (setting [8]), 98% (active); in test [5] (at 50.0 µM), 91.7% (active); in test [6] (setting [7]) it was 12%; in test [6] (setting [8]) it was 99% (active); in test [6] (at 50.0 µM) it was 85.6% (active).
Take `CC(=O)Nc1ccc2c(c1)Cc1cccc(F)c1-2`: the growth inhibition was 11% in test [1] (setting [7]); 14% in test [1] (setting [8]); 70.3% (active) in test [1] (at 50.0 µM); 6% in test [2] (setting [7]); 5% in test [2] (setting [8]); 17.7% in test [2] (at 50.0 µM). The growth inhibition in test [3] (setting [7]) was 14%; in test [3] (setting [8]) it was 3%; in test [3] (at 50.0 µM), 22.4%; in test [4] (setting [7]), 29%; in test [4] (setting [8]) it was 7%; in test [4] (at 50.0 µM), 9.1%. Also, the growth inhibition in test [5] (setting [7]) was 17%; in test [5] (setting [8]), 8%; in test [5] (at 50.0 µM) it was 61.9%; in test [6] (setting [7]), -2%; in test [6] (setting [8]) it was 1%; in test [6] (at 50.0 µM), 32.1%.
For `CC(/C=C/c1ccc(Cl)cc1)=N\NC(N)=S`, the growth inhibition in test [1] (setting [7]) is 11%; in test [1] (setting [8]), 44%; in test [1] (at 50.0 µM) it was 68.2%; in test [2] (setting [7]), -1%; in test [2] (setting [8]), 29%; in test [2] (at 50.0 µM), 69%. In addition, the growth inhibition was 1% in test [3] (setting [7]); 59% in test [3] (setting [8]); 49.4% in test [3] (at 50.0 µM); 12% in test [4] (setting [7]); 32% in test [4] (setting [8]); 47.1% in test [4] (at 50.0 µM). Also, the growth inhibition in test [5] (setting [7]) is 1%; in test [5] (setting [8]) it was 38%; in test [5] (at 50.0 µM), 50%; in test [6] (setting [7]), 16%; in test [6] (setting [8]), 54%; in test [6] (at 50.0 µM), 60.5%.
`FC(F)(F)c1cc(NC(=S)SC2CCCCC2)ccc1Cl`: the growth inhibition in test [1] (setting [7]) was 12%; in test [1] (setting [8]), 97% (active); in test [1] (at 50.0 µM) it was 41%; in test [2] (setting [7]), 4%; in test [2] (setting [8]), 99% (active); in test [2] (at 50.0 µM) it was 79.2% (active). The growth inhibition in test [3] (setting [7]) was 4%; in test [3] (setting [8]), 98% (active); in test [3] (at 50.0 µM), 88% (active); in test [4] (setting [7]), -16%; in test [4] (setting [8]) it was 97% (active); in test [4] (at 50.0 µM), 88.8% (active). Also, the growth inhibition is 12% in test [5] (setting [7]); 98% (active) in test [5] (setting [8]); 85.9% (active) in test [5] (at 50.0 µM); 16% in test [6] (setting [7]); 97% (active) in test [6] (setting [8]); 90% (active) in test [6] (at 50.0 µM).
